Test results: PubChem BioAssay AID651588 (Broad Institute, 2012)
Potency and affinity values are given separately. Active and inactive are the calls of the source.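 How the source made its calls: active means compounds lowering reporter light with a fitted half-maximal concentration no more than twice the top tested dose; inconclusive means flat response with inhibition between 30 and 70%, or poor fit; inactive means rising signal, flat response, or weak potency.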

Test: inhibitors of TRPM1-promoter reporter in SK-MEL-5 – cell-based, luciferase, dry powder, set 9, MITF inhibitor project, dose response (AID 651588)

| Compound | outcome |
| --- | --- |
| Cc1ccc(NC2=CC(=O)c3ccccc3C2=O)cc1 | inactive |
| O=C1C=C(Nc2ccccc2)C(=O)c2ccccc21 | inactive |
